Among the data in PubChem BioAssay are composite z-score and z-score values, retold here.

A number with no mark means an inactive call. Calls of active or inactive are those of the source. Unless noted, how the calls were made is not given here.
Further: test concentration not given here.

Dihydroorotate dehydrogenase (quinone), mitochondrial (Plasmodium falciparum (isolate 3D7)), sequence (Q08210 whole entry, looked up): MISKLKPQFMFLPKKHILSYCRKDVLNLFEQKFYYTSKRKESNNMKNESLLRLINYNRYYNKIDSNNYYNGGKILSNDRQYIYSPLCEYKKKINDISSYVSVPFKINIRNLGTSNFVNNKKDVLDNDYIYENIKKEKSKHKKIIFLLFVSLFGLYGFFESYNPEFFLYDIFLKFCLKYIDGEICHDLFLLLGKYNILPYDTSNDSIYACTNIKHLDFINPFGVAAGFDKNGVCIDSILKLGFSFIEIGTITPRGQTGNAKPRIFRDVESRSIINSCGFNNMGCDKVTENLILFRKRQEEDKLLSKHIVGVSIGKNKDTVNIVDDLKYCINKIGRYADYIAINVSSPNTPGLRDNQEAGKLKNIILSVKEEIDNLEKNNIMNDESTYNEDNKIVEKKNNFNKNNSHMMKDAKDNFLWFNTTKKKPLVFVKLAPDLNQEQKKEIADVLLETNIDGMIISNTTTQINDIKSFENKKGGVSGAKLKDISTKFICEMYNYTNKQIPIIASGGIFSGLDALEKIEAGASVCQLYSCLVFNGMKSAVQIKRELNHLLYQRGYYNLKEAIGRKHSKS

The first assay addresses Dihydroorotate dehydrogenase (quinone), mitochondrial (Plasmodium falciparum (isolate 3D7)) (UniProt Q08210). Put plainly: PfDHODH enzyme inhibitors, primary screen, biochemical, C-terminal His tag, absorbance 600 nm (AID 1175).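 Further: recombinant parasite enzyme with a five histidine tag at its C terminus.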 Conditions: DCIP absorbance 600 nm, higher = more signal, called active from +8 up or from −8 down.
For the compound `COc1ccc(C#Cc2ccc3c(c2)[C@]2(C(=O)N3)[C@H](c3ccccc3OCCO)N3[C@H](c4ccccc4)[C@H](c4ccccc4)OC(=O)[C@H]3[C@@H]2C(=O)Nc2nc3ccccc3s2)cc1`, the composite z-score is -30.7 (active). Take `O=C(CS)NCCCCCCNC(=O)[C@@H]1C[C@@H]2C(=O)N[C@@H](Cc3ccccc3)C(=O)N2[C@@H]1c1cccc(OCCO)c1`: the composite z-score was -0.0547. Turning to `CC(C)N1C(=O)c2ccccc2[C@](C)(C(=O)NCCN2CCOCC2)[C@@H]1c1ccc(CO)cc1`, the composite z-score is 1.11.

On to `CCCC=C(CCC)[C@@H](NC(=O)c1cccs1)c1ccc(C(F)(F)F)cc1`, for which the composite z-score was -4.81. Still for that read-out and setting: under `C[N+](C)(C)CCCCNC(=O)[C@@H]1C[C@@H]2C(=O)N[C@@H](Cc3ccccc3)C(=O)N2[C@@H]1c1cccc(OCCO)c1` stands -24.9 (active); under `Cc1ccc(S[C@]2(C(=O)NC3CC3)CC(=O)N(Cc3ccccc3)[C@@H]2c2ccc(CO)cc2I)cc1`, -1.47; under `CCOC(=O)C1=C[C@@H](C(C)(C)C)N(S(=O)(=O)c2ccc(C)cc2)[C@H]1c1ccc(F)cc1`, 0.412.

For `COc1ccc(C(O)C2C=CC3C(=O)N(Cc4ccccc4)C(=O)C3N2n2cnnc2)cc1OCc1ccccc1` (centres undefined), the composite z-score is -0.265. Still for that read-out and setting: under `CC1CC/C=C\[C@H]2OC34C=CCN(C(C)(C)C)C(=O)[C@H]3N(CCO)C(=O)[C@@H]4C2C(=O)O1` (some centres undefined) stands -0.0848.

Test system in a further assay: not listed separately
Description: P. aeruginosa biofilm formation inhibitors, primary screen, strain PAO1, LB-PBS medium, absorbance 600 nm (AID 1176). As to conditions: P. aeruginosa PAO1 growth/biofilm, A600, 12 h; higher = more signal.
`CC(=O)NCCCC[C@@H]1NC(=O)[C@@H]2C[C@H](C(=O)NCCCCCNC(=O)CS)[C@H](c3cccc(OCCO)c3)N2C1=O`: the z-score was 0.879. With `COc1ccccc1CN1C(=O)c2ccccc2[C@@]2(Cc3ccccc3N(CC(C)C)C2=O)[C@@H]1c1ccc(CO)cc1`, the z-score was 0.332.

For `CC(CO)N1C(=O)[C@@H]2C3C(=O)OCCC/C=C\[C@H]3OC23C=CCN(C(C)(C)C)C(=O)[C@@H]13` (some centres undefined), the z-score is 0.727. Same read-out and setting: under `CC1(C)[C@@H]2CC(C(O)C3C=CC4C(=O)N(Cc5ccccc5)C(=O)C4N3n3cnnc3)=C[C@H]1C2` (some centres undefined) stands -0.445; under `O=C1C[C@@](C(=O)NC2CC2)(c2ccc([N+](=O)[O-])cc2)[C@@H](c2ccc(CO)cc2I)N1C1CCCCC1`, 0.512. The same measure, in the same setting: under `NC(=O)NCC#Cc1ccc2c(c1)[C@]1(C(=O)N2)[C@H](C(=O)Nc2nc3ccccc3s2)[C@H]2C(=O)O[C@H](c3ccccc3)[C@H](c3ccccc3)N2[C@@H]1c1ccccc1OCCO` stands 1.6; under `O=C1c2ccccc2[C@](Cc2ccccc2I)(C(=O)NCC(F)(F)F)[C@H](c2ccc(CO)cc2)N1Cc1ccccc1Cl`, 0.723. On the same count and under the same terms, then `CCC[C@@H]1C[C@@]1(CCC)[C@@H](NS(=O)(=O)c1cccc2cccnc12)c1ccc(Cl)cc1`, with 0.908. As to `CCCC[C@@H]1C[C@H]1[C@@H](NC(=O)c1ccco1)c1ccc(-c2ccccc2)cc1`, the z-score was 2.16.

Take `Cc1ccc(S[C@]2(C(=O)NCCCN(C)C)CC(=O)N(Cc3cc(C(F)(F)F)cc(C(F)(F)F)c3)[C@@H]2c2ccc(CO)cc2)cc1`: the z-score is 0.621. Same read-out and setting: under `C=C[C@@H](COC(=O)OC(C)(C)C)N(Cc1ccc(OC)cc1)S(=O)(=O)c1ccc(Br)cc1` stands -0.177; under `COCCOC(=O)N1C(=O)[C@@]2(c3cc(C#CCC(C(=O)OC)C(=O)OC)ccc31)[C@H](C(=O)N1CCN(c3ncccn3)CC1)[C@H]1C(=O)O[C@H](c3ccccc3)[C@H](c3ccccc3)N1[C@@H]2c1ccccc1OCCO`, 3.78.

In the case of `CN1C(=O)C2C=CC(C(O)c3ccccc3)N(N(c3ccccc3)c3ccccc3)C2C1=O` (centres undefined), the z-score is 0.226.

For `COc1ccc([Si](C)(C)[C@H]2[C@H](CC(=O)N3Cc4ccccc4C[C@H]3CO)O[C@@]3(C(=O)N(Cc4cccc(N5CCC5=O)c4)c4ccccc43)[C@@H]2C)cc1`, the z-score is 0.389. The same measure, in the same setting: under `C=CCC(OC(C)=O)[C@@H]1[C@@H](N(Cc2ccc(-c3cccc(C(F)(F)F)c3)o2)C(=O)c2ccc(C)cc2)c2cc(OCCCO)ccc2N1C(=O)Cc1ccc2ccccc2c1` (some centres undefined) stands -0.312. Take `Oc1ccc2cc[n+](Cc3sc4ccccc4c3Cl)cc2c1`: the z-score is -0.0748.

Regarding `COC(=O)C(CC#Cc1ccc2c(c1)[C@]1(C(=O)N2)[C@H](c2ccc(OCCO)cc2)N2[C@H](c3ccccc3)[C@H](c3ccccc3)OC(=O)[C@H]2[C@@H]1C(=O)N1CCc2cc(OC)c(OC)cc2C1)C(=O)OC`, the z-score was 3.7.

On to `COc1ccc(CCNC(=O)[C@@]2(Sc3ccc(C)cc3)CC(=O)N(C(C)C)[C@@H]2c2ccc(CO)cc2I)cc1`, for which the z-score was 0.196.

With `CN(C)CCCC[C@@H]1NC(=O)[C@@H]2C[C@H](C(=O)NCCCCCCN)[C@H](c3cccc(OCCO)c3)N2C1=O`, the z-score is 0.187. For `C=CCN1C(=O)[C@]2(O[C@H](CCn3cc([C@H](O)c4ccccc4)nn3)[C@@H]([Si](C)(C)c3ccc(OC)cc3)[C@@H]2C)c2ccccc21`, the z-score was 1.29. Still for that read-out and setting: then `COC(=O)C(CC#Cc1ccc2c(c1)[C@]1(C(=O)N2)[C@H](C(=O)Nc2nc3ccccc3s2)[C@H]2C(=O)O[C@H](c3ccccc3)[C@H](c3ccccc3)N2[C@@H]1c1ccc(O)cc1)C(=O)OC`, with 1.23; and `COc1cc2c(cc1O)C(c1cccs1)N(C)CC2` (centres undefined), with 0.282; and `C=CC[C@]1(C(=O)NCc2ccccc2)N=C(c2ccc(OCCCO)cc2)O[C@H]1c1ccccc1N=[N+]=[N-]`, with 1.39. On the same count and under the same terms, then `O=C(c1ccccc1)N1Cc2ccccc2C[C@@]2(COC(c3ccc(OCCCO)cc3)=N2)C1=O`, with 0.248; and `C=C[C@H](C)[C@@H](OC(=O)Nc1ccc(OC)cc1)c1ccc(O)c2ccccc12`, with 0.802; and `CCC(CC)C(O)C1C=CC2C(=O)NC(=O)C2N1Nc1ccc(Cl)cc1Cl` (centres undefined), with 1.26. As to `COc1ccc(C#Cc2ccc3c(c2)[C@]2(C(=O)N3)[C@H](c3ccccc3OCCO)N3[C@H](c4ccccc4)[C@H](c4ccccc4)OC(=O)[C@H]3[C@@H]2C(=O)Nc2nc3ccccc3s2)cc1`, the z-score is 2.77. With `O=C(CS)NCCCCCCNC(=O)[C@@H]1C[C@@H]2C(=O)N[C@@H](Cc3ccccc3)C(=O)N2[C@@H]1c1cccc(OCCO)c1`, the z-score was 0.255. As to `CC(C)N1C(=O)c2ccccc2[C@](C)(C(=O)NCCN2CCOCC2)[C@@H]1c1ccc(CO)cc1`, the z-score was 0.484. On to `CCCC=C(CCC)[C@@H](NC(=O)c1cccs1)c1ccc(C(F)(F)F)cc1`, for which the z-score is 1.69. For the compound `C[N+](C)(C)CCCCNC(=O)[C@@H]1C[C@@H]2C(=O)N[C@@H](Cc3ccccc3)C(=O)N2[C@@H]1c1cccc(OCCO)c1`, the z-score was -0.226. Still for that read-out and setting: then `Cc1ccc(S[C@]2(C(=O)NC3CC3)CC(=O)N(Cc3ccccc3)[C@@H]2c2ccc(CO)cc2I)cc1`, with 0.751. As to `CCOC(=O)C1=C[C@@H](C(C)(C)C)N(S(=O)(=O)c2ccc(C)cc2)[C@H]1c1ccc(F)cc1`, the z-score is -0.116.

For `COc1ccc(C(O)C2C=CC3C(=O)N(Cc4ccccc4)C(=O)C3N2n2cnnc2)cc1OCc1ccccc1` (centres undefined), the z-score was 1.13. On the same count and under the same terms, then `CC1CC/C=C\[C@H]2OC34C=CCN(C(C)(C)C)C(=O)[C@H]3N(CCO)C(=O)[C@@H]4C2C(=O)O1` (some centres undefined), with 0.22.
